# Data: PubChem BioAssay (Tox21)
# Inconclusive results are not listed. Entries that show only a call come without a potency. Active and inactive are the calls of the source. Calls come from the whole dose curve.
# Experiment: p53 small molecule agonists, cell-based qHTS assay with rat liver microsomes (AID 1963578)
# Conditions: HCT-116 p53RE-bla, beta-lactamase ratio, 16 h; series mostly up to 66 µM
# Text: U.S. Tox21 Program National Center for Advancing Translational Sciences [NCATS] Division of Preclinical Innovation [DPI] U.S. Environmental Protection Agency [EPA] National Institutes of Environmental Health Sciences [NIEHS] National Toxicology Program [NTP] U.S. Food and Drug Administration [FDA] Tox21 Assay Overview: p53, a tumor suppressor protein, is activated following cellular insult, including DNA damage and other cellular stresses. The activation of p53 regulates cell fate by inducing DNA repair, cell cycle arrest, apoptosis, or cellular senescence. The activation of p53, therefore, is a good indicator of DNA damage and other cellular stresses. […] The activation of the reporter gene under culture conditions can be detected by fluorescence intensity. This cell line was used to screen the Tox21 10K compound library in the condition of presence of rat liver microsomes and to identify agonists that activate the p53 signaling pathway after in vitro metabolic activation (Ooka et al., Archive of Toxicology 96:1975-1987, 2022).
# Tox21 Assay Protocol Summary: The p53RE-bla cells were dispensed at 4,000cells/3ul/well in 1536-well black-clear bottom plates. After the assay plates were incubated at 37 C, 5% CO2 incubator for 5 hours, 23 nL of compounds dissolved in DMSO, positive controls or DMSO only was transferred to the assay plate. Following compound addition, 3 uL of rat liver microsomes (Molecular Toxicology, Boone, NC) at final concentration of 0.5 mg/mL and 1uL of Beta-Nicotinamide adenine dinucleotide 2-phosphate (NADPH) at final concentration of 0.5 mg/mL were transferred to the assay plate. The plates were incubated at 37 C for 16 hours. 1 uL of LiveBLAzer detection mixture was added to each well and the plates were incubated at room temperature in the dark for 2 h.
# Potency is the fitted concentration of half-maximal effect.
row,Structure (SMILES),Potency
1,CN1[C@@H]2CC[C@H]1CC(O)C2 (stereo not given in full),inactive
2,Cc1cc(C)c(C(=O)P(=O)(c2ccccc2)c2ccccc2)c(C)c1,inactive
3,CCCN1CCC[C@@H]2Cc3[nH]ncc3C[C@H]21,inactive
4,CCC1(c2ccccc2)C(=O)NC(=O)NC1=O,inactive
5,O=CC(Br)(Br)Br,inactive
6,CCOc1cccc(C2(N3CCN(c4ccccc4)CC3)CCC(C)CC2)c1 (stereo not given),inactive
7,O=c1[nH]c(Cl)c(Cl)cc1Cl,inactive
8,C[C@]12C/C(=C/O)C(=O)C[C@@H]1CC[C@@H]1[C@@H]2CC[C@@]2(C)[C@H]1CC[C@]2(C)O,inactive
9,CCC1(c2cnc[nH]2)Cc2ccccc2C1,inactive
10,C[C@H]1CNCCc2ccc(Cl)cc21,inactive
11,CC(C)(OO)c1ccccc1,inactive
12,CNCC(=O)c1ccc(O)c(O)c1,inactive
13,Oc1ccc2[nH]cc(CCCCN3CC=C(c4ccccc4)CC3)c2c1,inactive
14,CC(=O)[O][Sn]([c]1ccccc1)([c]1ccccc1)[c]1ccccc1,inactive
15,COc1cc(CC(C)N)cc(OC)c1OC (stereo not given),inactive
16,CC(C)[N+](=O)[O-],inactive
17,C=CC(=O)OCC(COC(=O)C=C)(COC(=O)C=C)COC(=O)C=C,inactive
18,CC1CCC(C(C)C)C(OC(=O)c2ccccc2N)C1 (stereo not given),35.8 µM (active)
19,COc1cc(Cl)c(OC)cc1Cl,inactive
20,Cn1sc(Cl)cc1=O,inactive

row,Structure (SMILES),Potency
1,C=CCOC(=O)C(C)(C)OC(=O)c1cc(-n2c(=O)cc(C(F)(F)F)n(C)c2=O)ccc1Cl,inactive
2,CCCCCCCCP(=O)(O)O,inactive
3,CCc1nn(C)c(C(=O)NCc2ccc(C(C)(C)C)cc2)c1Cl,inactive
4,CCCCOC(=O)[C@@H](C)Oc1ccc(Oc2ccc(C#N)cc2F)cc1,inactive
5,CC1(C)CN=C(NN=C(/C=C/c2ccc(C(F)(F)F)cc2)/C=C/c2ccc(C(F)(F)F)cc2)NC1,inactive
6,O=[N+]([O-])c1cc([N+](=O)[O-])c2ccccc2c1,inactive
7,CC(Cc1ccccc1)NCCn1cnc2c1c(=O)n(C)c(=O)n2C (stereo not given),inactive
8,N#Cc1c(-c2ccc(Cl)cc2)[nH]c(C(F)(F)F)c1Br,inactive
9,ClCc1cccc(Cl)c1,inactive
10,Clc1ccc(-c2ccccc2)cc1,inactive
11,C[C@]12CC[C@@H](O)C[C@@H]1CC[C@@H]1[C@@H]2CC[C@]2(C)C(=O)CC[C@@H]12,inactive
12,CN[C@@H](C)[C@H](O)c1ccccc1,inactive
13,CCCCN(N=O)C(=N)N[N+](=O)[O-],inactive
14,CN(C)CCc1c[nH]c2cccc(O)c12,inactive
15,Oc1ccc2c3c1O[C@H]1[C@@H](O)C=C[C@H]4[C@@H](C2)NCC[C@@]341,inactive
16,CC(Cl)C(C)Cl (stereo not given),inactive
17,Cc1ccc(-c2c(Cl)nc(C#N)n2S(=O)(=O)N(C)C)cc1,inactive
18,O=S(=O)(C(Cl)(Cl)Cl)C(Cl)(Cl)Cl,inactive
19,O=C(Nc1ccccc1)Nc1ccnc(Cl)c1,inactive
20,CC1CCCC1,inactive
